Measurements reported in PubChem BioAssay (NCI).
This is part of a sample that, as a whole, favours compounds with a hit. Of some 83,000 tested, about 20% had one in any assay.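 Plates (96-well) were seeded with cells, treated with compound at one concentration, and incubated for 48 hours before percent growth was determined.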 Values without a mark were called inactive. Active and inactive are the calls of the source. The calls were made as follows: active = growth percent below 10; inactive = the rest.

What follows are molecules tested on SK-MEL-2 melanoma (assay: NCI-60 one-dose screen, 48 h (100 = growth as untreated, 0 = no growth, -100 = all killed)). Conditions: 10 µM.
With O=C1/C(=C/c2ccc(O)cc2)Oc2ccc(Cl)cc21 the growth was 109%.
In the case of COc1cc(C(=O)n2nc(N)c3c(C)cc(C)nc32)cc(OC)c1OC, the growth is reported as 30.3%.
With C#Cc1ccc(-n2c(/C=C/c3cc(OC)c(OC)c(OC)c3)nc3ncccc3c2=O)cc1 the growth was -2.4% (active).
For COC(=O)[C@]12CC[C@@H](C)[C@H](C)[C@@H]1C1=CC[C@@H]3[C@@]4(C)C[C@@H](O)[C@H](O)[C@@](C)(CO)[C@@H]4[C@H](O)C[C@@]3(C)[C@]1(C)CC2, the growth was -88.2% (active).
Molecule Oc1ccccc1-c1nnc(Cn2c(Cc3cccc4ccccc34)nc3ccccc32)o1 has a growth of 83.1%.
COc1ccc(C2C=C(c3ccc(Cl)c(Cl)c3)N=C3SC(C)=CN32)cc1 (stereo unspecified) was tested, and the growth was 94.8%.
For S=c1c2ncccc2c(-c2ccccn2)nn1Cc1ccccn1, the growth was 92.1%.
Nc1cc(O)cc(O)c1 showed a growth of 98.7%.
Work on COc1c(-c2c3sc(=O)[nH]c3nc3c2c(=O)[nH]n3C(C)C)cc2c(c1OC)OCO2 yielded a growth of 85.3%.
Cc1c(C(=O)N[C@H](CO)Cc2ccccc2)[nH]c2ccc(Cl)cc2c1=O showed a growth of 95.7%.
COc1cc(Cn2c(-c3ccccc3)c(Cl)c3c2-c2oncc2CC3)cc(OC)c1 was tested, and the growth was 75.3%.
In the case of C/C=C\COc1cc(C)c(Cl)cc1Cl, the growth is reported as 120%.
CCOC(=O)CNC(=O)Nc1ccc(Oc2ccc(NC(=O)NCC(=O)OCC)cc2)cc1 showed a growth of 115%.
c1ccc(CNc2nc(Nc3ccc(-c4nc5ccccc5[nH]4)cc3)c3cn[nH]c3n2)cc1 was tested, and the growth was -59.2% (active).
c1ccc(COCC[P+](c2ccccc2)(c2ccccc2)c2ccccc2)cc1 was tested, and the growth was -14.8% (active).
With CCOC(=O)C1=C(Nc2ccc(OC)cc2)C(N)=NC1=N the growth was 44.6%.
NC(=O)C1CCCN(Cc2c[nH]c3ccccc23)C1 (stereo unspecified) gave a growth of 86.5%.
With CC(=O)n1nc(C(=O)OC(C)(C)C)c2cc(F)c(F)cc21 the growth was 100%.
For Cc1cc(Cl)ccc1Nc1nc(C(F)(F)F)ccc1C(=O)N/N=C/c1ccccc1Cl, the growth was 19.2%.
With CN1/C(=C\C(I)C(I)C2=[N+](C)c3ccccc3C2(C)C)C(C)(C)c2ccccc21 (stereo unspecified) the growth was -13% (active).
With N#C/C(=C/c1cc([N+](=O)[O-])ccc1Cl)C(N)=O the growth was 88.2%.
CCCCCCCCCCCC(=O)NCCCN(C)C showed a growth of 92.2%.
For CCc1nn2c(-c3cc(OC)c(OC)c(OC)c3)c(-c3cc(OC)c(OC)c(OC)c3)nc2s1, the growth was 44.5%.
CCN1CCN(c2nc(NNC(=O)c3cccc(OC)c3)nc(N3CCN(C(c4ccccc4)c4ccccc4)CC3)n2)CC1 gave a growth of 75%.
CCCCOCCOCCOCc1cc2c(cc1Br)OCO2 showed a growth of 92%.
CCCCCCCCCCCCCC[n+]1ccccc1 was tested, and the growth was -78% (active).
Cc1cc(C)c2nc(C)c(C)[n+]([O-])c2c1 was tested, and the growth was 106%.
Clc1cc(Cl)c(OCCCCCCN2CCNCC2)c(Cl)c1 showed a growth of 65.2%.
Molecule COc1ccc(NC(=O)c2sc3nc4c(cc3c2N)C(O)CCC4)cc1 (stereo unspecified) has a growth of 96%.
For Cc1cc(C(C)(C)CC(C)(C)C)ccc1OCCOCC[N+](C)(C)Cc1ccccc1, the growth was -34.2% (active).
CCCCCC(=O)N1c2ccccc2NC2=C(C(=O)CC(c3ccc(OC)c(OC)c3)C2)C1c1ccc(C(F)(F)F)cc1 (stereo unspecified) gave a growth of 47.8%.
COc1cc(C2C(C#N)=C(c3c[nH]c4ccccc34)Nc3nc(N)[nH]c(=O)c32)cc(OC)c1OC (stereo unspecified) was tested, and the growth was 93.8%.
COc1ccc(-c2nc(-c3nc4ccc(C)cc4[nH]3)c3ccccn23)cc1 was tested, and the growth was 47%.
COCCOC(=O)NC(=O)Nc1ccc(/C(=N/O)c2ccc(Cl)cc2)cc1 gave a growth of 18.7%.
CCN(CCCNC(=O)Cc1cc(=O)oc2cc(N(C)C)ccc12)CCNc1ccnc2cc(Cl)ccc12 was tested, and the growth was 117%.
In the case of CC(C)c1ncc(CO)n1Cc1c(Cl)cccc1Cl, the growth is reported as 101%.
